The values that follow come from PubChem BioAssay.

Activity calls are given as the source filed them.

The test system of experiment [1] is PRMT1 (protein arginine N-methyltransferase 1). Put plainly: PRMT1 binders on small-molecule microarrays, primary screen, biochemical, small-molecule microarray, 635 nm fluorescence (AID 1088).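 Note: binding of Prmt1 protein to compounds spotted on small-molecule microarray slides.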 Conditions: small-molecule microarray binding, higher = more signal.
Experiment [2] can be described thus: yeast growth modulation, basal conditions, primary screen, YJM789 clinical isolate, OD600, 24 h (AID 1089).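 Note: growth of clinical yeast isolate S. cerevisiae YJM 789 seeded 1000 cells per well; test concentration not given here.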 Conditions: S. cerevisiae YJM789 growth, higher = more signal, called active from +8 up or from −8 down.
Experiment [3] in a line: fission yeast growth modulation, primary screen, strain 972, OD600, 24 h, no modulator (AID 1090).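 Note: basal condition with compound alone and no growth modifier present; test concentration not given here.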 Conditions: S. pombe 972 growth, higher = more signal, called active from +8 up or from −8 down.
A short description of experiment [4]: S. cerevisiae growth modulation with rapamycin, primary screen, strain BY4716, OD600, 96 h (AID 1091). Note: test concentration not given here. Conditions: higher = more signal, called active from +8 up or from −8 down.
The target of experiment [5] is Torsin-1A-interacting protein 2 (Homo sapiens) (UniProt Q8NFQ8). Put plainly: LULL1 binders on small-molecule microarray, primary screen, cell lysate, human LULL1 lysate, 635/667 nm fluorescence (AID 1092).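 Note: probe is lysate of COS7 cells overexpressing human LULL1; score merges per-feature 667 nm fluorescence with signal-to-noise.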 Conditions: hLULL1 lysate binding, 635 nm fluorescence, higher = more signal.
Chain of Torsin-1A-interacting protein 2 (Homo sapiens) (Q8NFQ8 whole entry, looked up): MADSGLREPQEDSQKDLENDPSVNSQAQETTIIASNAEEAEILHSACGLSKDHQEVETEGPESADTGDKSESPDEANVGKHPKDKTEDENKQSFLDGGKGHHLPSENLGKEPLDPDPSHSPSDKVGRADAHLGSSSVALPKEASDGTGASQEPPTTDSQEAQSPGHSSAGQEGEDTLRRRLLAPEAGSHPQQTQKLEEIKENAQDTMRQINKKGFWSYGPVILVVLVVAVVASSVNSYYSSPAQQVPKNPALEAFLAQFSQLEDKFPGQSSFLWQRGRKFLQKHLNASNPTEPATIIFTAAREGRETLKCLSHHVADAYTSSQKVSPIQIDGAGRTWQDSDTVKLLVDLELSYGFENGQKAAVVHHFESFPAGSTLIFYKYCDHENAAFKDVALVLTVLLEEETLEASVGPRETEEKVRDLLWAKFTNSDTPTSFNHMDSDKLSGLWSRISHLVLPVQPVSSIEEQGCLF
Experiment [6] is described as follows: E. coli growth modulation, two-sided OD650, primary screen, E. coli filamentation project, strain DRC41, 24 h (AID 1093).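 Note: MC1000 strain lacking acrAB efflux and sulA so SOS filamentation is blocked; test concentration not given here.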 Conditions: OD650, 24 h, higher = more signal, called active from +8 up or from −8 down.
The nature of experiment [7]: small-molecule microarray binders of probe aLefty2, primary screen, biochemical, biotinylated probe, 635/667 nm fluorescence (AID 1094).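 Note: score merges spot fluorescence near 667 nm with spot signal-to-noise ratio.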 The settings on record: higher = more signal.
The subject of experiment [8] is Noggin (protein binding on small-molecule microarray). As to the kind of experiment: Noggin binders on small-molecule microarray, primary screen, biochemical, 635/667 nm fluorescence (AID 1095).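 Note: score merges 667 nm feature fluorescence with signal to noise over triplicate slides.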 Conditions: 635 nm fluorescence, higher = more signal.
Experiment [9] has as its target Neurogenic locus notch homolog protein 3 (Homo sapiens) (UniProt Q9UM47). As to the kind of experiment: NOTCH3 binders on small-molecule microarray, primary screen, biochemical, 635/667 nm fluorescence (AID 1096). The settings on record: NOTCH3 binding, 635 nm fluorescence, higher = more signal.
Experiment [10] can be described thus: small-molecule microarray binders of probe aEGFR, primary screen, biochemical, biotinylated probe, 635/667 nm fluorescence (AID 1097).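 Note: probe is a biotinylated anti-EGFR antibody binding compounds printed on slides; score combines fluorescence near 667 nm and signal to noise of each spot.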 Conditions: higher = more signal.
In experiment [11] the test system is Plasmodium falciparum Sir2 (PF13_0152, Sir2A). Put plainly: pfSir2 binders on small-molecule microarrays, primary screen, biochemical, small-molecule microarray, 635 nm fluorescence (AID 1098).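 Note: score merges spot fluorescence intensity with its signal-to-noise ratio.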 Conditions: small-molecule microarray binding, fluorescence 635 nm; higher = more signal.
The nature of experiment [12]: small-molecule microarray binders of probe aDKK1, primary screen, biochemical, biotinylated probe, 635/667 nm fluorescence (AID 1099).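 Note: score merges 667nm spot fluorescence with signal to noise across triplicate slides; reference of the scale not given here.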 Conditions: higher = more signal.
Experiment [13] can be described thus: small-molecule microarray binders of probe aCHRDL2, primary screen, biochemical, biotinylated probe, 635/667 nm fluorescence (AID 1100). Conditions: higher = more signal.
Experiment [14] in a line: splicing luciferase reporter signal modulators, primary screen, spliceosome inhibition project, cell-based, HEK293, splice +/- reporter (AID 1101).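 Note: HEK293 cells carrying a splicing-competent luciferase reporter gene; test concentration not given here.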 The settings on record: luminescence, 24 h, higher = more signal, called active from +8 up or from −8 down.
Experiment [15] concerns the target Fibroblast growth factor 10 (Homo sapiens) (UniProt O15520). As to the kind of experiment: FGF10 binders on small-molecule microarrays, primary screen, biochemical, small-molecule microarray, 635 nm fluorescence (AID 1102). Conditions: FGF10 binding, fluorescence 635 nm, higher = more signal.
Experiment [16] relates to glycogen synthase kinase-3 (GSK3A per assay name; protocol says GSK3B). As to the kind of experiment: GSK3 binders on small-molecule microarrays, primary screen, biochemical, small-molecule microarray, 635 nm fluorescence, GSK3A (AID 1103). Note: the record names both GSK3A and GSK3B. The settings on record: small-molecule microarray binding, fluorescence 635 nm; higher = more signal.
The target in experiment [17] is Epidermal growth factor receptor (Homo sapiens) (UniProt P00533). As to the kind of experiment: EGFR binders on small-molecule microarrays, primary screen, biochemical, small-molecule microarray, 635 nm fluorescence (AID 1104).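 Note: score merges 667 nm emission intensity with spot signal to noise over triplicate slides.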 The settings on record: EGFR binding, higher = more signal.
Chain of Epidermal growth factor receptor (Homo sapiens) (P00533 whole entry, looked up): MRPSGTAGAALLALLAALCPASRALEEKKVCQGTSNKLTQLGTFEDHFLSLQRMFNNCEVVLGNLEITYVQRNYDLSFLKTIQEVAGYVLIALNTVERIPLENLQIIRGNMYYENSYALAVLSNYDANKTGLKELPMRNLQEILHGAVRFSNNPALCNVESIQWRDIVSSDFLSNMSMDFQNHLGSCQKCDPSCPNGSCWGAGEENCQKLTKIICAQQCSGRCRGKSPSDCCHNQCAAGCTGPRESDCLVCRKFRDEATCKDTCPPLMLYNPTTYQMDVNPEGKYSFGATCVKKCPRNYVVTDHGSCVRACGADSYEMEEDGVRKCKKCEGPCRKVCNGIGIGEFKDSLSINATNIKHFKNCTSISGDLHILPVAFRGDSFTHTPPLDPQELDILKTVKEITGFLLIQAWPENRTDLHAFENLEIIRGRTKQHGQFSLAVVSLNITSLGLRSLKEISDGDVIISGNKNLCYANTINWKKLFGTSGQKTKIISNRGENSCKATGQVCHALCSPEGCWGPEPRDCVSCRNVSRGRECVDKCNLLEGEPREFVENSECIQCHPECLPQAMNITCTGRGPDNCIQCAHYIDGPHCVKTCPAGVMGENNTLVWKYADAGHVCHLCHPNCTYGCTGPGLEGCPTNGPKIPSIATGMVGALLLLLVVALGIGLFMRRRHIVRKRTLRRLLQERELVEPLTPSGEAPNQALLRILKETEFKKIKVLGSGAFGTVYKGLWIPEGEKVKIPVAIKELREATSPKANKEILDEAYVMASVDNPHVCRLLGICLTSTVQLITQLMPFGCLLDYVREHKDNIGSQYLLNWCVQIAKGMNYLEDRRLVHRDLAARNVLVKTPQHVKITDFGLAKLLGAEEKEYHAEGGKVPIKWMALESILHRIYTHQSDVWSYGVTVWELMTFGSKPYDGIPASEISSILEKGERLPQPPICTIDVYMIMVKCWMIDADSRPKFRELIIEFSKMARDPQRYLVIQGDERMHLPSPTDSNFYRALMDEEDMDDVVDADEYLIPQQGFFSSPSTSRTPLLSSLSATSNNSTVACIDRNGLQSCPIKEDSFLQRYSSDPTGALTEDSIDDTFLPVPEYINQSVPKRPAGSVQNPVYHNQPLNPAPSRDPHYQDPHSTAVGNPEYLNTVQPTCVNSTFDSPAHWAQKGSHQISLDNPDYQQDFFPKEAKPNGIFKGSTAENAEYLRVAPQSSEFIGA
In experiment [18] the target is Follistatin-related protein 3 (Homo sapiens) (UniProt O95633). Put plainly: FSTL3 binders on small-molecule microarrays, primary screen, biochemical, small-molecule microarray, 635 nm fluorescence (AID 1105).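 Note: score merges emission near 667 nm and signal to noise per printed spot across three slides.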 The settings on record: FSTL3 binding, higher = more signal.
Chain of Follistatin-related protein 3 (Homo sapiens) (O95633 whole entry, looked up): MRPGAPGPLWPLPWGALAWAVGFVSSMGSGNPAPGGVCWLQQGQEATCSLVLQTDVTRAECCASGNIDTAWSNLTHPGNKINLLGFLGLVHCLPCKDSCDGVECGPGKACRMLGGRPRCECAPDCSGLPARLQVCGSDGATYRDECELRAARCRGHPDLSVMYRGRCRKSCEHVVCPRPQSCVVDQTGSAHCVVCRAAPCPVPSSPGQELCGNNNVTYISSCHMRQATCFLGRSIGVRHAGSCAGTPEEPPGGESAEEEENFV
Experiment [19] addresses Dickkopf-related protein 1 (Homo sapiens) (UniProt O94907). As to the kind of experiment: DKK1 binders on small-molecule microarrays, primary screen, biochemical, small-molecule microarray, 635 nm fluorescence scan (AID 1106).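 Note: score merges emission near 667 nm with signal to noise over three replicate slides.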 Conditions: DKK1 binding, higher = more signal.
For experiment [20], the system named is Inhibin beta A chain (activin A). Put plainly: INHBA (activin A) binders on microarrays, primary screen, biochemical, small-molecule microarray, 635 nm fluorescence scan (AID 1107).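 Note: mouse activin A protein probed at 4.33 µg/mL on printed slides; score merges bound-protein fluorescence near 667 nm with spot signal-to-noise.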 Conditions: small-molecule microarray binding, higher = more signal.

Chain of Dickkopf-related protein 1 (Homo sapiens) (O94907 whole entry, looked up): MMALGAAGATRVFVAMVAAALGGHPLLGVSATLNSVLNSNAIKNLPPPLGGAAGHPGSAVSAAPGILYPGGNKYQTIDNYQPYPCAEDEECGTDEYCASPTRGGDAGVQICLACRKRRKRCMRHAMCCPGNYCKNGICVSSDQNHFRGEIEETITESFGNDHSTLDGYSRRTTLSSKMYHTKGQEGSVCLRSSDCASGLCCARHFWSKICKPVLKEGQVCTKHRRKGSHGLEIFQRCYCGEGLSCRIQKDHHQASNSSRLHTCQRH
Chain of Fibroblast growth factor 10 (Homo sapiens) (O15520 whole entry, looked up): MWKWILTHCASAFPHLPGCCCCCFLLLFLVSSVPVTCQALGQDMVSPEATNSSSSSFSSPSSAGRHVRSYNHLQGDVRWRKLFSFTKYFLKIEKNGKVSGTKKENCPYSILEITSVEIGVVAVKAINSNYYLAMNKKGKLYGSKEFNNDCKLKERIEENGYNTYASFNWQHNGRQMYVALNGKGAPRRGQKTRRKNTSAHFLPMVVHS
Chain of Neurogenic locus notch homolog protein 3 (Homo sapiens) (Q9UM47 whole entry, looked up): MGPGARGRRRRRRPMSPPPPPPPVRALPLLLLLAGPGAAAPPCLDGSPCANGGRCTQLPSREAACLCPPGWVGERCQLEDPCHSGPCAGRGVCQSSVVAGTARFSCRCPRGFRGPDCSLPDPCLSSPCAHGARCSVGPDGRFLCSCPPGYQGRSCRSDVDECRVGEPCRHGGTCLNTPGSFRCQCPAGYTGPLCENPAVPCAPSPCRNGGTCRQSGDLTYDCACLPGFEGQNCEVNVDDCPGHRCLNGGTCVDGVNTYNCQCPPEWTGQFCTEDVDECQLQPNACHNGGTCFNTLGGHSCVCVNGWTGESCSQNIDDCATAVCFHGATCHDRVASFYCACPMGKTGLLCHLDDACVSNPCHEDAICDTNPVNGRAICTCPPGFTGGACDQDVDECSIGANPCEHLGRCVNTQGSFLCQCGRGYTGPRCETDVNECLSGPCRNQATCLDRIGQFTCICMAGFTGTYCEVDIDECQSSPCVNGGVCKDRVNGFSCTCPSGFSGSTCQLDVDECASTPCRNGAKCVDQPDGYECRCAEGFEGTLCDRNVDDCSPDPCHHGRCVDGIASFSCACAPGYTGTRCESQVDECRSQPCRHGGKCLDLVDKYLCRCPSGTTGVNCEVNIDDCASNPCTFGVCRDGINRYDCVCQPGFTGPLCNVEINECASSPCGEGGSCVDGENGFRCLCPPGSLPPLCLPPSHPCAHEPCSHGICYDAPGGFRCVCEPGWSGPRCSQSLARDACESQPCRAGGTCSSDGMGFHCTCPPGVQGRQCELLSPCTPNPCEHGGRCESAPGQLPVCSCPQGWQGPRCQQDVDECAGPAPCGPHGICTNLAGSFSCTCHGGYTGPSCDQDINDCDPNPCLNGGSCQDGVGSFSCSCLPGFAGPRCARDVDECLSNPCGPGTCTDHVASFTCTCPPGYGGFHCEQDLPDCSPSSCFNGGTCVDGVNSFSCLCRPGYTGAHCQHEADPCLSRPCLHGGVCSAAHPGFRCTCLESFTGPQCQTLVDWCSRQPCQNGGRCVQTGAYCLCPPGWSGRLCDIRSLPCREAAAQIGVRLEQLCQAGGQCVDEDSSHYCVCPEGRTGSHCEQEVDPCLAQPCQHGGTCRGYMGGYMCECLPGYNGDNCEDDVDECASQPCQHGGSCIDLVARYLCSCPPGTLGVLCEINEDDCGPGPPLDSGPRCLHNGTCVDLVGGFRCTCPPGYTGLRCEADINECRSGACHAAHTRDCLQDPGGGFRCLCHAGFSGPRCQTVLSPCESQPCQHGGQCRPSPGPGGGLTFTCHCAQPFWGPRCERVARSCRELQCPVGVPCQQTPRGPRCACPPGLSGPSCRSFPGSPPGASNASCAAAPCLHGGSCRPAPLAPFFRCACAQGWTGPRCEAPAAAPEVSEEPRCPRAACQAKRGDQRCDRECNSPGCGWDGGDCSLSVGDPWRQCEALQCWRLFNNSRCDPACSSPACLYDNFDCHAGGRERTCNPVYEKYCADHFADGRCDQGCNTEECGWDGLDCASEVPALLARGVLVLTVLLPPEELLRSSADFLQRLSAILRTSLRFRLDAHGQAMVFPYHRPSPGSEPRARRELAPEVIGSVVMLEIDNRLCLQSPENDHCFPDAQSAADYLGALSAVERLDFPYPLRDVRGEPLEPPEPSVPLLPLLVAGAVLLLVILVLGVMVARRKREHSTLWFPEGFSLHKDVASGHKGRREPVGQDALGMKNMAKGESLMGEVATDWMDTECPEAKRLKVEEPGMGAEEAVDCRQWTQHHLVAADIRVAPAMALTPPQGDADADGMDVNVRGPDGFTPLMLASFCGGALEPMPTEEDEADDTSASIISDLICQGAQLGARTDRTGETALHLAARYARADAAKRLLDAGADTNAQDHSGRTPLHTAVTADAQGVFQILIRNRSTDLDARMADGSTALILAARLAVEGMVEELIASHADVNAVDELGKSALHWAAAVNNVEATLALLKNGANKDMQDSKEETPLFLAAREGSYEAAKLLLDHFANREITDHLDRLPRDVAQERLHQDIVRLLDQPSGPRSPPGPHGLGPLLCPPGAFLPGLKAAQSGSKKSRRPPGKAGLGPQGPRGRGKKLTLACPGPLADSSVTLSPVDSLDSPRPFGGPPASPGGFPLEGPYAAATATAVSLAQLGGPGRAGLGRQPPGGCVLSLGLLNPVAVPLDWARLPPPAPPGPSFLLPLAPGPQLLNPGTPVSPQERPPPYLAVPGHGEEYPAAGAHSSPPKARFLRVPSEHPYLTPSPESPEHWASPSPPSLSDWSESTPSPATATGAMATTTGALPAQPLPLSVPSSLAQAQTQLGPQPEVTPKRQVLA

With `O=C1OCCC=C[C@H]2OC34C=CCN(Cc5ccccc5)C(=O)[C@H]3N(CCO)C(=O)[C@@H]4C12` (stereo not given in full), the composite z-score in experiment [1] was -1.05; in experiment [5], -0.89; in experiment [7] it was -0.172; in experiment [8], -0.526; in experiment [9], -0.634; in experiment [10], -0.304. Further, the composite z-score in [11] was -0.37; in experiment [12], -0.273; in experiment [13], 0.0184; in experiment [15], -0.835; in [16], -0.958; in [17], -0.844. Besides, the composite z-score in experiment [18] is -0.376; in experiment [19], -0.46; in experiment [20] it was 1.02. In addition, the z-score was -2.04 (inactive) in experiment [2]; -4.14 (inactive) in experiment [3]; -1.5 (inactive) in experiment [4]; 2.71 (inactive) in [6]; -2.82 (inactive) in experiment [14].
For `CO[C@H]1O[C@H](CO)[C@@H](OC(=O)CCc2ccccc2)[C@@H]2OC(=O)[C@H](Cc3cccc(Br)c3)C/C=C/C[C@@H](Cc3cccc(Br)c3)C(=O)O[C@@H]12`, the composite z-score in experiment [1] was 0.922; in [5], 0.8; in experiment [7], -0.134; in experiment [8], -0.6; in [9] it was -0.791; in experiment [10] it was -0.186. Further, the composite z-score in experiment [11] was 1.6; in experiment [12], 0.385; in [13], 0.874; in experiment [15] it was -0.487; in experiment [16] it was -0.78; in experiment [17] it was -1.49. Also, the composite z-score is -0.753 in experiment [18], -0.402 in [19] and 0.951 in [20]. Further, the z-score in experiment [2] is -4.85 (inactive); in experiment [3], -4.06 (inactive); in [4], 3.62 (inactive); in experiment [6], 2.82 (inactive); in experiment [14], -2.19 (inactive).
For `C=C(CCCC)/C(=C/C[C@H](OC(=O)c1ccncc1)c1cccc(OCCO)c1)c1cc(C(=O)OC)ccc1OC`, the composite z-score in experiment [1] was 1.4; in experiment [5] it was 1.23; in experiment [7], -0.174; in experiment [8], 1.08; in experiment [9], 0.966; in experiment [10] it was -0.112. Further, the composite z-score in [11] is 0.169; in experiment [12] it was -0.166; in [13], -0.0107; in experiment [15], 1.04; in [16], 0.174; in experiment [17], -0.218. Also, the figures for the composite z-score in experiment [18], in experiment [19] and in [20] were 0.611, 0.347 and 0.868, respectively. The z-score in [2] was 0.15 (inactive); in experiment [3] it was -0.323 (inactive); in [4], 2.82 (inactive); in experiment [6], 1.94 (inactive); in experiment [14], -1.37 (inactive).
For the compound `CC(C)NC(=O)[C@@]1(Cc2ccccc2I)c2ccccc2C(=O)N(C2CCCCC2)[C@H]1c1ccc(CO)cc1`, the composite z-score was 1.53 in experiment [1]; 3.4 in [5]; 0.261 in [7]; 0.128 in [8]; 1.14 in experiment [9]; 0.0861 in experiment [10]. Besides, the composite z-score in experiment [11] was 1.02; in experiment [12] it was 0.65; in [13], 0.793; in experiment [15], 1.1; in [16], 1.2; in experiment [17], 0.118. The values for the composite z-score in experiment [18], in experiment [19] and in [20] were 1.35, 0.4 and 0.386, respectively. The z-score in [2] is 0.401 (inactive); in [3], -2.09 (inactive); in experiment [4] it was -1.03 (inactive); in experiment [6], -0.432 (inactive); in experiment [14], 0.129 (inactive).
In the case of `C=CC[C@]1(C(=O)NCC(O)CO)N=C(c2ccc(OCCCO)cc2)O[C@H]1c1ccccc1` (stereo not given in full), the composite z-score in [1] is 0.16; in experiment [5], 3.57; in experiment [7], 0.0544; in experiment [8], -0.923; in experiment [9] it was -0.898; in experiment [10], -0.169. For the same compound, the composite z-score in [11] is 1.23; in [12], 1.21; in experiment [13], 1.3; in [15], -0.159; in [16] it was 0.321; in [17] it was -1.48. Moreover, the composite z-score in experiment [18] was -1.7; in [19] it was -0.296; in experiment [20] it was 0.236. The z-score in [2] was -1.44 (inactive); in experiment [3], -0.514 (inactive); in experiment [4], -1.18 (inactive); in experiment [6] it was 2.05 (inactive); in [14], 0.164 (inactive).
